Drawing on PubChem BioAssay (NCATS), this text covers Potency for 16 molecules.

Activity calls are given as the source filed them.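 How the source made its calls: active means compounds whose dose series gives a full or clear partial fitted curve of increased nuclear translocation; inconclusive means weak partial curve or effect only at the top dose; inactive means no dose-dependent translocation response.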
Potency means the concentration at half of the fitted maximal effect.

The target in the assay is Glucocorticoid receptor (Homo sapiens) (UniProt P04150). The experiment in a line: GR-GFP Redistribution (AID 450). Particulars: U2OS GR-GFP nuclear translocation, laser cytometry, 2 h; series mostly up to 20.6 µM.
Sequence of Glucocorticoid receptor (Homo sapiens) (P04150 whole entry, looked up): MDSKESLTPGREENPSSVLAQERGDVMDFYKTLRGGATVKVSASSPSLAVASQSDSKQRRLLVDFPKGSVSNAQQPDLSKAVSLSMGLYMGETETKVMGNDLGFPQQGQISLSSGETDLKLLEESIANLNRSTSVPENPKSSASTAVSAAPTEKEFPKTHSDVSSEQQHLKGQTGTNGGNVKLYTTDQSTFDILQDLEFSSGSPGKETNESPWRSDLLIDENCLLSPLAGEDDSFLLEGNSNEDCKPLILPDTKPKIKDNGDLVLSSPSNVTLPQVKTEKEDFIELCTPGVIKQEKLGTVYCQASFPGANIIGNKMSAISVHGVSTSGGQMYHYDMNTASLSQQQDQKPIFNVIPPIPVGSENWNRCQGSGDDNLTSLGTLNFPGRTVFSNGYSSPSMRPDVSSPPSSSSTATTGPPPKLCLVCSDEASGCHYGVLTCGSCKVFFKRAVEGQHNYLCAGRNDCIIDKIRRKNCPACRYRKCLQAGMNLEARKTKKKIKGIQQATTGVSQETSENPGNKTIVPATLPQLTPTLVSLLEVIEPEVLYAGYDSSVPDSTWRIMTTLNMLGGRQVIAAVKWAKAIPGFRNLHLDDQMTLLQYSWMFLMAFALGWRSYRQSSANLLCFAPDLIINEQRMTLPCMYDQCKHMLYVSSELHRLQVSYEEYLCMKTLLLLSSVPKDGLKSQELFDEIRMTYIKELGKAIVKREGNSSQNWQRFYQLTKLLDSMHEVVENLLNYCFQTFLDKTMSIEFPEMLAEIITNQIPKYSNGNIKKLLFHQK
Consider `Nc1nnnn1/N=C/c1ccccn1`, for which the Potency was > 20.6 µM (inactive). Regarding `COc1ccc(C(=O)Nc2ccccc2N2CCOCC2)cc1Br`, the Potency was > 20.6 µM (inactive). Regarding `COCc1[nH]nc2c1C(c1ccccc1OC)C(C#N)=C(N)O2` (stereo unspecified), the Potency is > 20.6 µM (inactive). Take `CCCC1Cc2c(sc3ncnc(N)c23)CO1` (stereo unspecified): the Potency was > 20.6 µM (inactive). On to `COc1ccc(C2C=C(c3ccc(Cl)cc3)Nc3nc(NC(C)=O)nn32)cc1` (stereo unspecified), for which the Potency is > 20.6 µM (inactive). For the molecule `O=C(O)CC(C(=O)OCCOc1ccccc1)N1CCOCC1` (stereo unspecified), the Potency was > 20.6 µM (inactive). Take `COc1ccc(N2C(=O)CC(N(Cc3ccc(S(N)(=O)=O)cc3)C(C)=O)C2=O)cc1` (stereo unspecified): the Potency was > 20.6 µM (inactive).

For `CCCOC(=O)CSC1=C(C#N)C(c2ccccc2OC)C(C#N)C(=O)N1` (stereo unspecified), the Potency was > 20.6 µM (inactive). As to `CCCC1C2C(=O)N(c3ccccc3OC)C(=O)C2ON1c1ccccc1` (stereo unspecified), the Potency is > 20.6 µM (inactive). In the case of `C=CCc1cccc(/C=N/n2cnnc2)c1O`, the Potency is > 20.6 µM (inactive).

As for `C=CCN=C(NC#N)SCCc1ccccc1`, the Potency was > 20.6 µM (inactive). For the molecule `CC1CCCCN1C(=O)C12CCC(C)(/C(=N/O)C1)C2(C)C` (stereo unspecified), the Potency was > 20.6 µM (inactive). For the molecule `COc1ccc(-c2c3c([nH]c(=S)c2C#N)CCC3)cc1`, the Potency was > 20.6 µM (inactive). For `CCc1cccc(CC)c1N(COC)C(=O)Cn1nnc2ccccc21`, the Potency is > 20.6 µM (inactive).

Turning to `C=CCNc1nc(C)nc(OC)n1`, the Potency was > 20.6 µM (inactive). The figure for `COc1ccc(C(=O)c2oc3nc(C)cc(C)c3c2N)cc1` is > 20.6 µM (inactive).
